Compound activity (PubChem)
Sampled rows, rich in hits. Any-hit rate of the full collection: about 4.4%.
tim23-1 inh – inhibits growth of tim23-1 mutant yeast | actives 1.3% (n = 330,000) | S. cerevisiae tim23-1 growth, BacTiter-Glo luminescence, 24 h | inhibition, % at 20 µM;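 active = growth inhibition of the mutant yeast at or above 50%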;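 note: temperature-sensitive mutant grown at 25 °C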
tim10-1 inh – growth inhibitors of tim10-1 mutant yeast; actives 2.2% (n = 330,000); S. cerevisiae tim10-1 ts strain growth, BacTiter-Glo, 24 h; inhibition, % at 20 µM; AID 463190;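 active = inhibition of at least 40%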;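 note: mutant grown at 25 °C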
SKKanGAS inh – blocks kanamycin growth of S. pyogenes SKKanGAS strain. BacTiter-Glo, 6 h. actives 1.3% (n = 300,000). inhibition, % at 7.5 µM;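 active = mean replicate score, as percent of positive control median, at least 50; inconclusive = mean below 50 but one replicate at or above 50; inactive = mean and every replicate below 50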;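 note: strain carries kanamycin resistance gene driven by streptokinase promoter and grows in 40 µg/ml kanamycin; loss of luminescence reflects streptokinase promoter inhibition or plain growth inhibition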
PfHsp90 yeast 2 – inhibits growth of yeast expressing Plasmodium falciparum Hsp90 | actives 0.32% (n = 310,000) | inhibition, % at 9.4 µM | S. cerevisiae expressing PfHsp90, BacTiter-Glo ATP, 48 h; yeast lacking PDR1 and PDR3 efflux regulators | AID 504621;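 active = every replicate shows inhibition above about 80%, whatever the replicate mean, limit read from the data; inconclusive = mean inhibition reaches the set limit but some replicate falls short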
TIM10 inh – inhibits growth of TIM10 yeast strain | S. cerevisiae TIM10 strain growth, BacTiter-Glo luminescence, 24 h | inhibition, % at 10 µM | actives 1.4% (n = 330,000);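 active = inhibition of 40% or more at the single tested concentration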;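 note: wild-type TIM10 isogenic control strain grown at permissive 25 °C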
tim23-1 confirm – confirmation of tim23-1 mutant yeast growth inhibitors. shares compounds with tim23-1 inh. S. cerevisiae tim23-1 growth, BacTiter-Glo luminescence, 24 h. inhibition, % at 20 µM. actives 83% (n = 4,400). AID 463218;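 active = inhibition above about 39% in either of two replicate wells at 20 µM, limit read from the data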;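 note: temperature-sensitive tim23-1 mutant grown at 25 °C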
A number is an active result; – = inactive; ? = inconclusive; · = not tested or not shown.

SMILES	tim23-1 inh	tim10-1 inh	SKKanGAS inh	PfHsp90 yeast 2	TIM10 inh	tim23-1 confirm
COc1ccccc1[C@H]1C(c2ccccc2)=NN(c2ccccc2)[C@@H]1CO	50.3	–	·	–	–	38.9
COc1ccc(NC(=O)CN(C)C(=O)c2cnc(Cl)c(Cl)c2)cc1	–	–	–	–	–	·
O=C(CSc1nnc(C2CC2)n1Cc1ccccc1)N1CCNC1=O	–	–	·	–	–	·
CCC(C)Sc1cc(-c2nc3cc(C)ccn3c2NC2CCCCC2)ccc1OC (stereo unspecified)	60	–	·	–	–	49
NNc1ncnc2scc(-c3ccc(Cl)cc3)c12	58.2	–	–	–	–	49.6
Cc1cccc2c1N(CCCOc1ccccc1)C(=O)C2=O	59	–	–	–	–	56
O=C1CCC/C=C/C[C@H](CC(=O)N(CCO)Cc2ccccc2)C(=O)N[C@@H](Cc2ccccc2)CO1	–	–	·	·	–	·
COc1ccc(NC(=O)CSc2nnnn2C2CC2)cc1S(=O)(=O)N1CCOCC1	–	–	·	·	–	·
CCC(C(=O)NCCCN1CC(C)CC(C)C1)n1nc(C)c2sc3ccccc3c2c1=O (stereo unspecified)	–	–	–	–	–	·
Nc1nc(N)nc(-c2cc(O)ccc2O)n1	–	–	·	–	–	·
O=[N+]([O-])c1ccc(N=NN(CCO)CCO)cc1	–	–	–	–	–	·
CCC(=O)NC(c1ccc(C)cc1)c1cc(Cl)c2cccnc2c1O (stereo unspecified)	54	–	·	–	–	58
CCOC(=O)C1CCN(C(=O)c2cc3cc4ccc(C)cc4nc3o2)CC1	58	–	–	–	–	59
CCCC(=O)NC(c1cccs1)c1cc(Cl)c2cccnc2c1O (stereo unspecified)	56	–	·	120	–	69
Cc1ccccc1C1C(C#N)=C2N=C(N)c3c(sc4c3CCCCC4)N2C2=C1C(=O)CC(C)(C)C2 (stereo unspecified)	–	–	–	·	–	·
CCOC(=O)c1nnsc1NC(=O)Nc1ccc(OC)cc1	84	–	–	–	–	–
CCc1cc(=O)oc2cc(C)cc(OC(C)C(=O)NCCN3CCOCC3)c12 (stereo unspecified)	–	–	–	–	–	·
CC(=O)Nc1ccc(OS(=O)(=O)c2cc(Cl)ccc2C)cc1	52	–	–	–	–	46
CN1CCN(C(=O)c2ccccc2NC(=O)c2cccc(Cl)c2)CC1	–	–	–	–	–	·
O=C1NCCc2c1[nH]c1ccccc21	–	–	–	–	–	·
O=C(/C=C\c1ccccc1[N+](=O)[O-])Nc1ccccc1	–	–	–	–	–	·
O=C(O)CC(=O)Nc1cc(Cl)ccc1O	–	–	–	–	–	·
COc1ccc(-c2coc3cc(OC(C)=O)c(OC)cc3c2=O)cc1	53.2	–	·	–	–	–
O=C(Nc1ccc(C(=O)N2CCN(c3ccccc3F)CC2)cc1)C1=CSCCO1	53	–	–	–	–	42
O=C(N/N=C/c1cccc(Oc2ccccc2)c1)c1ccccc1F	50	–	–	·	–	46
SMILES	tim23-1 inh	tim10-1 inh	SKKanGAS inh	PfHsp90 yeast 2	TIM10 inh	tim23-1 confirm
CC1CCN(C(=O)CSc2nc(C3CC3)nc3ccccc23)CC1	–	–	–	–	–	·
CCOc1ccc(-c2cccc(NC(=O)c3cccs3)c2)nn1	63	–	–	–	–	47
O=C(Cc1ccc(F)cc1)Nc1ccc(S(=O)(=O)N2CCCCC2)cc1	–	–	–	–	–	·
Cc1cc(NC(=O)C(C)SCC(=O)N(C)CC(=O)Nc2ccc(Br)cc2C)no1 (stereo unspecified)	–	–	–	–	–	·
Clc1ccc(-c2csc3ncnc(Cl)c23)cc1	59.7	–	–	–	–	41.6
Cc1[nH]nc(-c2cccnc2)c1N=NN(C)C	·	·	·	–	·	·
N=C1/C(=C\c2coc3ccccc3c2=O)C(=O)N=C2SC(c3ccncc3)=NN12	54	–	–	–	–	–
O=C(/C=C/N1CCOCC1)c1ccc(-c2ccccc2)cc1	52	–	–	106	–	–
CC(C)(C)c1ccc(C(=O)C2CCCN(C(=O)CCn3cncn3)C2)cc1 (stereo unspecified)	–	–	–	–	–	·
COc1ccc(C(c2nnnn2C(C)C)N2CCN(C(=O)c3ccco3)CC2)cc1 (stereo unspecified)	–	–	–	–	–	·
CCOc1ccc2nc(N3CCCC(C(=O)NCCCN4CC(C)CC(C)C4)C3)sc2c1 (stereo unspecified)	–	–	–	–	–	·
CCOC(=O)c1cccc(NC(=O)c2cc3ccccc3o2)c1	57.9	–	–	–	–	51.9
Cc1c(C(=O)OCC(=O)NCc2ccco2)cccc1[N+](=O)[O-]	–	–	·	–	–	·
